# In PubChem BioAssay (EPA / NIEHS):
# Where “and” joins values, the source holds several entries; their conditions need not be identical. Identical values can stand only once. Some structures have more than one record in an assay (separate samples or runs), and their calls can disagree. Calls of active or inactive are those of the source. Rule for the calls: active = hit-call score of the fitted dose curve at least 0.9, where 1 is the maximum; inactive = score below 0.9.
# How the values were obtained:
# [1] = read-out: Pselectin, SELP (gene 6403); experiment: BSK_4H_Pselectin: BioMAP Diversity Plus: 4H Assay for Pselectin Biomarker Activity (AID 2283026); conditions: primary human endothelial cells (HUVEC); actives raise or lower the signal
# How it was run: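 Primary human umbilical vein endothelial cells were exposed to test chemical for 24 h, then cell-surface P-selectin was quantified by ELISA. Activity was fitted bidirectionally against DMSO as negative control and baseline.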
# [2] = read-out: Human Leukocyte Antigen - DR isotype (HLADR), HLA-DRA (gene 3122); experiment: BSK_BE3C_HLADR: BioMAP Diversity Plus: BE3C Assay for Human Leukocyte Antigen - DR isotype (HLADR) Biomarker Activity (AID 2283032); conditions: primary human bronchial epithelial cells; actives raise or lower the signal
# How it was run: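 Human primary bronchial epithelial cells in the BE3C system were exposed to chemicals for 24 h, after which HLA-DR levels were quantified by ELISA. Activity was fitted bidirectionally, gain or loss of signal, against DMSO as negative control and baseline.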
# [3] = read-out: Vascular cell adhesion molecule 1 (VCAM1), VCAM1 (gene 7412); experiment: BSK_4H_VCAM1: BioMAP Diversity Plus: 4H Assay for Vascular cell adhesion molecule 1 (VCAM1) Biomarker Activity (AID 2283033); conditions: primary human endothelial cells (HUVEC); actives raise or lower the signal;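 for outcome: cell-surface VCAM-1 protein measured by ELISA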
# How it was run: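 Primary human umbilical vein endothelial cells were exposed to chemicals for 24 h, after which VCAM-1 was quantified by ELISA. Responses were fitted bidirectionally against DMSO as negative control and activity baseline.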
# [4] = read-out: urokinase plasminogen activator (uPA), PLAU (gene 5328); experiment: BSK_BE3C_uPA: BioMAP Diversity Plus: BE3C Assay for urokinase plasminogen activator (uPA) Biomarker Activity (AID 2283038); conditions: primary human bronchial epithelial cells; actives raise or lower the signal;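 for outcome: uPA protein level quantified by ELISA in cell cultures; uPA read one day after compound addition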
# How it was run: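 Human primary bronchial epithelial cells were exposed to chemical for 24 h, then uPA levels were measured by ELISA. Responses were fitted bidirectionally against DMSO as negative control and baseline. Parallel SRB staining of total protein gauged overt cytotoxicity.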
# [5] = read-out: Interleukin-6 (IL6), IL6 (gene 3569); experiment: BSK_CASM3C_IL6: BioMAP Diversity Plus: CASM3C Assay for Interleukin-6 (IL6) Biomarker Activity for (AID 2283040); conditions: primary human coronary artery smooth muscle cells; actives raise or lower the signal
# [6] = read-out: Tissue Factor, F3 (gene 2152); experiment: BSK_CASM3C_TissueFactor: BioMAP Diversity Plus: CASM3C Assay for Tissue Factor Biomarker Activity (AID 2283052); conditions: primary human coronary artery smooth muscle cells; actives raise or lower the signal;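 note: cell surface tissue factor protein level read by ELISA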
# [7] = read-out: Urokinase-type plasminogen activator receptor (uPAR), PLAUR (gene 5329); experiment: BSK_CASM3C_uPAR: BioMAP Diversity Plus: CASM3C Assay for Urokinase-type plasminogen activator receptor (uPAR) Biomarker Activity (AID 2283054); conditions: primary human coronary artery smooth muscle cells; actives raise or lower the signal;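 note: cell-surface uPAR protein level quantified by ELISA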
# [8] = read-out: Collagen III, COL3A1 (gene 1281); experiment: BSK_hDFCGF_CollagenIII: BioMAP Diversity Plus: hDFCGF Assay for Collagen III Biomarker Activity (AID 2283056); conditions: primary human foreskin fibroblasts; actives raise or lower the signal
# How it was run: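 Human foreskin primary fibroblasts were exposed to test chemicals for 24 h, after which collagen III was quantified by ELISA. Activity was fitted bidirectionally against DMSO as negative control and baseline.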
# [9] = read-out: Epidermal growth factor receptor (EGFR), EGFR (gene 1956); experiment: BSK_hDFCGF_EGFR: BioMAP Diversity Plus: hDFCGF Assay for Epidermal growth factor receptor (EGFR) Biomarker Activity (AID 2283057); conditions: primary human foreskin fibroblasts; actives raise or lower the signal
# How it was run: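 Primary human foreskin fibroblasts were exposed to compound for 24 h, after which cell-surface EGFR was quantified by ELISA. Activity was fitted bidirectionally against the DMSO negative control as baseline.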
# [10] = read-out: Vascular cell adhesion molecule 1 (VCAM1), VCAM1 (gene 7412); experiment: BSK_hDFCGF_VCAM1: BioMAP Diversity Plus: hDFCGF Assay for Vascular cell adhesion molecule 1 (VCAM1) Biomarker Activity (AID 2283065); conditions: primary human foreskin fibroblasts; actives raise or lower the signal;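 for AC50: VCAM-1 protein level quantified by ELISA after 24 h chemical exposure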
# How it was run: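 Primary human foreskin fibroblasts (hDFCGF system) were dosed with chemical and VCAM-1 was measured by ELISA 24 h later. Bidirectional curve fitting used DMSO as negative control and activity baseline.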
# CD40, CD40 (gene 958) = experiment: BSK_LPS_CD40: BioMAP Diversity Plus: LPS Assay for CD40 Biomarker Activity (AID 2283076); conditions: primary human HUVEC with PBMC; actives raise or lower the signal
# How it was run: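 Primary human umbilical vein endothelial cells co-cultured with peripheral blood mononuclear cells, LPS-stimulated, were dosed with chemical and read 24 h later. CD40 levels were measured by ELISA and fitted bidirectionally against DMSO as negative control and baseline.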
# [11] = read-out: E-selectin (Homo sapiens) (UniProt P16581); experiment: BSK_LPS_Eselectin: BioMAP Diversity Plus: LPS Assay for Eselectin Biomarker Activity (AID 2283077); conditions: primary human HUVEC with PBMC; actives raise or lower the signal
# How it was run: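 Human umbilical vein endothelial cells co-cultured with peripheral blood mononuclear cells under LPS stimulation; E-selectin measured by ELISA 24 h after chemical dosing. Activity fitted bidirectionally against DMSO as negative control and baseline.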
# [12] = read-out: Monocyte Chemoattractant Protein-1 (MCP1), CCL2 (gene 6347); experiment: BSK_LPS_MCP1: BioMAP Diversity Plus: LPS Assay for Monocyte Chemoattractant Protein-1 (MCP1) Biomarker Activity (AID 2283081); conditions: primary human HUVEC with PBMC; actives raise or lower the signal;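 for AC50: secreted MCP-1 protein quantified by ELISA in culture supernatant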
# How it was run: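 HUVEC plus PBMC co-culture (human primary cells, LPS system) exposed to test chemical for 24 h; MCP-1 measured by ELISA. Bidirectional curve fitting against DMSO baseline; parallel SRB total-protein staining flags overt cytotoxicity.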
# [13] = BSK_LPS_PGE2: BioMAP Diversity Plus: LPS Assay for Prostaglandin E2 (PGE2) Biomarker Activity (AID 2283082); conditions: primary human HUVEC with PBMC; actives raise or lower the signal;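 for AC50: secreted prostaglandin E2 measured by ELISA in LPS-stimulated co-culture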
# How it was run: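 HUVEC plus PBMC co-culture stimulated with LPS; secreted PGE2 quantified by ELISA 24 h after chemical dosing. Activity fitted bidirectionally against DMSO as negative control and baseline; parallel SRB total-protein staining served as cytotoxicity check.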
# [14] = read-out: Macrophage colony-stimulating factor (MCSF), CSF1 (gene 1435); experiment: BSK_LPS_MCSF: BioMAP Diversity Plus: LPS Assay for Macrophage colony-stimulating factor (MCSF) Biomarker Activity (AID 2283083); conditions: primary human HUVEC with PBMC; actives raise or lower the signal
# How it was run: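 Human umbilical vein endothelial cells co-cultured with peripheral blood mononuclear cells were exposed to compound for 24 h. M-CSF levels were measured by ELISA, and bidirectional curve fitting used DMSO as the negative control and baseline.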
# CD69, CD69 (gene 969) = experiment: BSK_SAg_CD69: BioMAP Diversity Plus: SAg Assay for CD69 Biomarker Activity (AID 2283089); conditions: primary human HUVEC with PBMC; actives raise or lower the signal;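 for AC50: cell surface CD69 protein quantified by ELISA with fluorescence detection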
# How it was run: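 ELISA, fluorescence read-out: CD69 on human umbilical vein endothelial cell + PBMC co-culture, 24 h post-dosing. Gain or loss of signal fitted bidirectionally against DMSO baseline.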
# [15] = BSK_SAg_PBMCCytotoxicity: PBMC Cytotoxicity Assessment in the BioMAP Diversity Plus: SAg Assay (AID 2283093); conditions: primary human HUVEC with PBMC;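 note: PBMC viability measured as Alamar Blue reduction fluorescence at 546/580 nm; fitted both ways against DMSO so a hit may be loss or gain of signal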
# How it was run: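 HUVEC/PBMC co-culture; PBMC exposed to chemical 1 h before SEB and TSST-1 activation (20 ng/mL each), incubated 90 h, then Alamar Blue 6 h, fluorescence 546/580 nm. Bidirectional fit versus DMSO baseline.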
# [16] = ATG_PXRE_CIS: Attagene CIS-FACTORIAL HepG2 Assay for human Pregnane X Receptor Element (PXRE) (AID 2282957); conditions: HepG2 Attagene CIS-FACTORIAL PXRE reporter, mRNA; actives raise or lower the signal
# How it was run: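 HepG2 cells transiently transfected with cis-regulated multiple reporter transcription units; endogenous factor activity measured as reporter mRNA 24 h after dosing. RT-PCR, fluorescent primer extension, HpaI digestion, capillary electrophoresis; bidirectional fit versus DMSO baseline.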
# [17] = ATG_Sox_CIS: Attagene CIS-FACTORIAL HepG2 Assay for human SRY-box transcription factor (SOX) (AID 2282960); conditions: HepG2 Attagene cis-factorial SOX reporter, mRNA; actives raise or lower the signal
# How it was run: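 Endogenous factor activity in human liver HepG2 cells carrying transfected cis-regulated reporter units. RNA taken 24 h post-dose, reverse-transcribed, PCR-amplified and sized by capillary electrophoresis. Gain or loss of signal fitted relative to DMSO.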
# [18] = target: X-box-binding protein 1 (Homo sapiens) (UniProt P17861); experiment: ATG_Xbp1_CIS: Attagene CIS-FACTORIAL HepG2 Assay for human X-box Binding Protein 1 (XBP1) (AID 2282972); conditions: HepG2 XBP1 cis-element reporter, Attagene multiplex; actives raise or lower the signal
# Sequence of X-box-binding protein 1 (Homo sapiens) (P17861 whole entry, looked up, the tested form may be a part): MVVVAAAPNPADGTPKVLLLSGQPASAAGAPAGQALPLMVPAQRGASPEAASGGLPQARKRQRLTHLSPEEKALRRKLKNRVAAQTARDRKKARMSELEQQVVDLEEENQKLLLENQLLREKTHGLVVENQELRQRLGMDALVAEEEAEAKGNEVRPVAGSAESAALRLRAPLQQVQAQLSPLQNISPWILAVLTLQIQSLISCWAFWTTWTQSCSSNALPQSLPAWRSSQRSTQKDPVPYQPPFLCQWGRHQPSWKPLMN
# How it was run: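 Fluorescence-labelled cDNA fragments from reporter transcripts, separated by capillary electrophoresis, give the signal. Source: HepG2 cells transfected with promoter-driven reporter units, harvested 24 h post-dose. DMSO served as reference for bidirectional curve fitting.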
# Sequence of E-selectin (Homo sapiens) (P16581 whole entry, looked up): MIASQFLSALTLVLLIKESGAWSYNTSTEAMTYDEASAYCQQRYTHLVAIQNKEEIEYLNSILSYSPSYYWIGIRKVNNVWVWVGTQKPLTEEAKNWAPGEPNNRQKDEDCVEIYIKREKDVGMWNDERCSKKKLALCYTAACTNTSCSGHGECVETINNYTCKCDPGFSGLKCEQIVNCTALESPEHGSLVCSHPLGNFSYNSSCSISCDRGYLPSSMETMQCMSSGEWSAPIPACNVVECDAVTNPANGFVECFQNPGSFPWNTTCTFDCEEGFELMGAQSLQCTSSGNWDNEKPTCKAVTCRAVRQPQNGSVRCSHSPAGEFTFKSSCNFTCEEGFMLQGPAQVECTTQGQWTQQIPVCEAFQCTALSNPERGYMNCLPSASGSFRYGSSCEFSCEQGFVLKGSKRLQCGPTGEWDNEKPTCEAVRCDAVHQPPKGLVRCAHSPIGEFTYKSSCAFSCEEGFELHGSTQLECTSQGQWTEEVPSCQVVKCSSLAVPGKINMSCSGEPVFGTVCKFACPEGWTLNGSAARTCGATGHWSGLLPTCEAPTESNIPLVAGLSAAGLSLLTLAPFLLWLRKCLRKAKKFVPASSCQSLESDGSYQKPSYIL
structure (smiles),measurement,setting,value
CC(C)C1OCCN1CCOC(=O)NCCCCCCNC(=O)OCCN1CCOC1C(C)C (stereo unspecified),outcome,[1],inactive
same,outcome,[2],inactive
same,outcome,[3],inactive
same,outcome,[4],inactive
same,outcome,[5],inactive
same,outcome,[6],inactive
same,outcome,[7],inactive
same,outcome,[8],inactive
same,outcome,[9],inactive
same,outcome,[10],inactive
same,outcome,"CD40, CD40 (gene 958)",inactive
same,outcome,[11],inactive
same,outcome,[12],inactive
same,outcome,[13],inactive
same,outcome,[14],inactive
same,outcome,"CD69, CD69 (gene 969)",inactive
same,outcome,[15],inactive
Nc1ccc(S(=O)(=O)Nc2cnc3ccccc3n2)cc1,outcome,[16],inactive
same,outcome,[17],inactive
same,outcome,[18],inactive
O=C(C1CCCCC1)N1CC(=O)N2CCc3ccccc3C2C1 (stereo unspecified),AC50,[16],7.1 µM (active)
same,outcome,[17],inactive
same,outcome,[18],inactive
O=[N+]([O-])c1cc(S(=O)(=O)Nc2ccccc2)ccc1Nc1ccccc1,AC50,[1],32.2 µM (active) and 31.7 µM (active)
same,AC50,[2],31 µM (active) and 32 µM (active)
same,AC50,[3],27.2 µM (active)
same,outcome,[3],inactive
same,AC50,[4],34.9 µM (active)
same,outcome,[4],inactive
same,AC50,[5],20 µM (active) and 10.3 µM (active)
same,outcome,[6],inactive
same,outcome,[7],inactive
same,AC50,[8],5.82 µM (active) and 5.34 µM (active)
same,AC50,[9],30.4 µM (active) and 31.3 µM (active)
same,AC50,[10],32.4 µM (active) and 27 µM (active)
same,AC50,"CD40, CD40 (gene 958)",32.6 µM (active) and 20 µM (active)
same,AC50,[11],20 µM (active) and 26.5 µM (active)
same,AC50,[12],29.1 µM (active) and 28.5 µM (active)
same,AC50,[13],28.9 µM (active)
same,outcome,[13],inactive
same,AC50,[14],9.74 µM (active)
same,outcome,[14],inactive
same,AC50,"CD69, CD69 (gene 969)",22 µM (active) and 18 µM (active)
same,outcome,[15],inactive
CNC(=C[N+](=O)[O-])NCCSCc1csc(CN(C)C)n1,outcome,[16],inactive
same,outcome,[18],inactive
COc1ccc(C(=O)c2ccccc2O)c(O)c1,AC50,[1],20 µM (active)
same,outcome,[1],inactive
same,outcome,[2],inactive
same,AC50,[3],11.5 µM (active) and 14.2 µM (active)
same,outcome,[4],inactive
same,outcome,[5],inactive
same,outcome,[6],inactive
same,outcome,[7],inactive
same,AC50,[8],7.73 µM (active)
same,outcome,[8],inactive
same,outcome,[9],inactive
same,outcome,[10],inactive
same,outcome,"CD40, CD40 (gene 958)",inactive
same,outcome,[11],inactive
same,outcome,[12],inactive
same,AC50,[13],6.03 µM (active)
same,outcome,[14],inactive
same,outcome,"CD69, CD69 (gene 969)",inactive
same,outcome,[15],inactive
Oc1cccc2ccccc12,AC50,[16],5.66 µM (active)
same,outcome,[17],inactive
same,outcome,[1],inactive
same,outcome,[2],inactive
same,outcome,[3],inactive
same,outcome,[4],inactive
same,outcome,[5],inactive
same,outcome,[6],inactive
same,outcome,[7],inactive
same,outcome,[8],inactive
same,outcome,[9],inactive
same,outcome,[10],inactive
same,outcome,"CD40, CD40 (gene 958)",inactive
same,outcome,[11],inactive
same,outcome,[12],inactive
same,outcome,[13],inactive
same,outcome,[14],inactive
same,outcome,"CD69, CD69 (gene 969)",inactive
same,outcome,[15],inactive
CO[Si](CCCNCCN)(OC)OC,outcome,[17],inactive
same,outcome,[18],inactive
O=C(O)c1cc(Cl)cc(Cl)c1O,AC50,[16],68.7 µM (active)
same,outcome,[17],inactive
same,outcome,[18],inactive
CC(=O)OC(C)(C)Cc1ccccc1,outcome,[17],inactive
same,outcome,[18],inactive
COc1ccccc1Oc1c(NS(=O)(=O)c2ccc(C(C)(C)C)cc2)nc(-c2ncccn2)nc1OCCO,outcome,[1],inactive
same,outcome,[2],inactive
same,outcome,[3],inactive
same,outcome,[4],inactive
same,outcome,[5],inactive
same,AC50,[6],1.97 µM (active) and 5.36 µM (active)
same,outcome,[7],inactive
same,AC50,[8],3.9 µM (active) and 2.51 µM (active)
same,outcome,[9],inactive
same,outcome,[10],inactive
same,outcome,"CD40, CD40 (gene 958)",inactive
same,outcome,[11],inactive
same,outcome,[12],inactive
same,outcome,[13],inactive
same,outcome,[14],inactive
same,outcome,"CD69, CD69 (gene 969)",inactive
same,outcome,[15],inactive
CC(C)(C)NC(=O)[C@@H]1CN(Cc2cccnc2)CCN1C[C@@H](O)C[C@@H](Cc1ccccc1)C(=O)N[C@H]1c2ccccc2C[C@H]1O,outcome,[17],inactive
same,outcome,[18],inactive
COc1ccc2ccccc2c1,outcome,[16],inactive
